Our source for the Potency, viability change, negative = cytotoxic and activity change, negative = cytotoxicity values is PubChem BioAssay (Tox21).

“And” between values parts separate entries of the source, which are not always exact repeats. Identical values can stand only once. Records with an inconclusive call do not appear. Values without a mark were called inactive. The source made the active and inactive calls. Calls come from the whole dose curve; as a rule, active = well fitted cell-killing curve with a large enough effect in the repeat runs; inconclusive = weak or mixed curves, or effect the other way; inactive = flat fitted curve, though single readings scatter.

A short description of assay [1]: cAMP Responsive Elements (CRE) small molecule antagonists, cell-based qHTS assay: qHTS cell viability counter screen (AID 2060913). Note: nearly all actives have a fitted effect of over 40% in size. In outline: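 HEK293T CRE-bla, 2,000 cells/well, 18 h preincubation; cpd in DMSO + NKH477 0.25 uM final, 3 h 37 C/5% CO2; LiveBLAzer 2 h RT, then CellTiter-Glo 30 min RT, luminescence.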
(qHTS replaces the single test concentration by a dilution series.)

A short description of assay [2]: cAMP Responsive Elements (CRE) small molecule agonists, cell-based qHTS assay: qHTS cell viability counter screen (AID 2060914). Note: nearly all actives have a fitted effect of over 50% in size. The gist of the method: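 In the same wells as the reporter read, viability of CRE-bla HEK 293T cells was quantified by CellTiter-Glo luminescence after a 3 h compound exposure.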
% is set by controls: 0 for no effect and ±100 for the full control effect; potency is the fitted concentration of half-maximal effect.

`CCCc1ncc(C(=O)O)s1`: the Potency result in assay [1] and in assay [2] was “inactive” in each case.
Consider `CC(=O)[C@H]1CC[C@H]2[C@@H]3CCC4=CC(=O)CC[C@]4(C)[C@H]3CC[C@]12C`, for which, in assay [1], the Potency was 60.8 µM (active) and 61.1 µM (active). For the same compound, the Potency result in assay [2] was “inactive”.
As to `Cc1cccc(C)c1NC(=O)c1ccccc1C(=O)O`, the Potency entry in assay [1] and in assay [2] was “inactive” in each case.
Consider `NO`, for which the Potency entry in assay [1] and in assay [2] was “inactive” throughout.
For `O=C(/C=C/c1ccc(O)c(O)c1)O[C@@H](C(=O)O)[C@@H](OC(=O)/C=C/c1ccc(O)c(O)c1)C(=O)O`, the Potency result in assay [1] and in assay [2] was “inactive” each time.
Consider `C=C1C[C@]23C[C@@]1(O)CC[C@H]2[C@@]12C=C[C@H](O)[C@@](C)(C(=O)O1)[C@H]2[C@@H]3C(=O)O`, for which the Potency result in assay [1] and in assay [2] was “inactive” each time.
Regarding `C[Si](C)(C)O[Si](C)(C)C`, the Potency result in assay [1] and in assay [2] was “inactive” each time.
With `CC(C)(CO)[C@@H](O)C(=O)NCCCO`, the Potency result in assay [1] and in assay [2] was “inactive” each time.
Take `CC1(C)S[C@@H]2[C@H](NC(=O)[C@H](N)c3ccccc3)C(=O)N2[C@H]1C(=O)O`: the Potency entry in assay [1] and in assay [2] was “inactive” throughout.
Regarding `C=CCOCC(CO)(COCC=C)COCC=C`, the Potency entry in assay [1] and in assay [2] was “inactive” in each case.
Turning to `CC(=O)Nc1ccc(C(=O)O)cc1`, the Potency entry in assay [1] and in assay [2] was “inactive” each time.
As for `O=C1c2cccc(O)c2C(=O)c2c(O)cccc21`, the Potency result in assay [1] and in assay [2] was “inactive” throughout.
In the case of `CN(C)/N=N/c1nc[nH]c1C(N)=O`, the Potency entry in assay [1] and in assay [2] was “inactive” throughout.
For `Cc1c(NC(C)C)c(=O)n(-c2ccccc2)n1C`, the Potency result in assay [1] and in assay [2] was “inactive” in each case.
On to `c1ccc(CN(Cc2ccccc2)Cc2ccccc2)cc1`, for which the Potency result in assay [1] and in assay [2] was “inactive” each time.
Regarding `CCCCC(CC)CN=C(N)NC(N)=NCCCCCCN=C(N)NC(N)=NCC(CC)CCCC` (stereo not drawn), the Potency was 21.1 µM (active) in assay [1] and 16.8 µM (active) in assay [2].
For the compound `CCCCCCCC/C=C\CCCCCCCC(=O)N(CCO)CCO`, the Potency result in assay [1] and in assay [2] was “inactive” in each case.
With `c1ccc2n[nH]nc2c1`, the Potency result in assay [1] and in assay [2] was “inactive” throughout.
Turning to `O=C1c2ccccc2C(=O)c2cc(S(=O)(=O)O)ccc21`, the Potency entry in assay [1] and in assay [2] was “inactive” throughout.
Regarding `O=C1C(c2[nH]c3ccc(S(=O)(=O)O)cc3c2O)=Nc2ccc(S(=O)(=O)O)cc21`, the Potency entry in assay [1] and in assay [2] was “inactive” each time.
Take `CC1=CC[C@H](C(C)C)C=C1`: the Potency entry in assay [1] and in assay [2] was “inactive” each time.
For the compound `Nc1cc(C(Cl)=C(Cl)Cl)c(S(N)(=O)=O)cc1S(N)(=O)=O`, the Potency result in assay [1] and in assay [2] was “inactive” throughout.
`CC(Cc1cccc(C(F)(F)F)c1)NCCOC(=O)c1ccccc1` (stereo not drawn): the Potency result in assay [1] and in assay [2] was “inactive” each time.
Turning to `CCC(=O)c1ccc2c(c1)N(CCCN(C)C)c1ccccc1S2`, the Potency entry in assay [1] and in assay [2] was “inactive” throughout.
As to `COCCOC(=O)C1=C(C)NC(C)=C(C(=O)OC(C)C)C1c1cccc([N+](=O)[O-])c1` (stereo not drawn), the Potency result in assay [1] and in assay [2] was “inactive” each time.
Consider `O=[N+]([O-])c1cccc(Cl)c1`, for which the Potency result in assay [1] and in assay [2] was “inactive” throughout.
Regarding `Cc1cc(C)c(/C=C2\C(=O)Nc3ccccc32)[nH]1`, the Potency entry in assay [1] and in assay [2] was “inactive” in each case.
In the case of `CCN(CC)C(=O)Nc1ccc(OCC(O)CNC(C)(C)C)c(C(C)=O)c1` (stereo not drawn), the Potency result in assay [1] and in assay [2] was “inactive” in each case.
With `c1ccc2ccccc2c1`, the Potency entry in assay [1] and in assay [2] was “inactive” in each case.
With `O=Cc1c(Cl)cccc1Cl`, the Potency entry in assay [1] and in assay [2] was “inactive” throughout.
Turning to `O=C1c2ccccc2C(=O)C1c1ccccc1`, the Potency entry in assay [1] and in assay [2] was “inactive” in each case.
As for `CO[Si](CCCn1c(=O)n(CCC[Si](OC)(OC)OC)c(=O)n(CCC[Si](OC)(OC)OC)c1=O)(OC)OC`, the Potency result in assay [1] and in assay [2] was “inactive” each time.
As to `NC(=O)N(O)[C@@H]1C=C[C@H](Oc2cccc(Oc3ccc(F)cc3)c2)C1`, the Potency result in assay [1] and in assay [2] was “inactive” throughout.
Consider `CCCCCCCC/C=C\CCCCCCCC(=O)OCC`, for which the Potency result in assay [1] and in assay [2] was “inactive” each time.
As for `N[C@@H](CSCCCO)C(=O)O`, in assay [1], the viability change, negative = cytotoxic is 1.17% [at 18.9 µM]. Moreover, the activity change, negative = cytotoxicity in assay [2] was -12.4% [at 18.9 µM].
Take `C=CC(O)CCCCC` (stereo not drawn): the Potency entry in assay [1] and in assay [2] was “inactive” each time.
Consider `CC(C)NCC(O)c1ccc(NS(C)(=O)=O)cc1` (stereo not drawn), for which the Potency entry in assay [1] and in assay [2] was “inactive” throughout.
For `CC(C(=O)O)c1cccc(C(=O)c2ccccc2)c1` (stereo not drawn), the Potency result in assay [1] and in assay [2] was “inactive” each time.
As to `CCCCC(CC)COC(=O)/C=C\C(=O)OCC(CC)CCCC` (stereo not drawn), the Potency entry in assay [1] and in assay [2] was “inactive” in each case.
Take `O=CCc1ccccc1`: the Potency entry in assay [1] and in assay [2] was “inactive” in each case.
As for `CCCCOCC(C)OCC(C)O` (stereo not drawn), the Potency result in assay [1] and in assay [2] was “inactive” throughout.
Take `c1ccc2scnc2c1`: the Potency entry in assay [1] and in assay [2] was “inactive” throughout.
As to `CCOC(=O)C1=C(C)NC(C)=C(C(=O)OC)C1c1cccc([N+](=O)[O-])c1` (stereo not drawn), the Potency entry in assay [1] and in assay [2] was “inactive” throughout.
On to `CCCC=O`, for which the Potency result in assay [1] and in assay [2] was “inactive” throughout.
As to `CC(=O)[C@H]1[C@H](C#N)C[C@H]2[C@@H]3CC=C4C[C@@H](O)CC[C@]4(C)[C@H]3CC[C@@]21C`, the Potency result in assay [1] and in assay [2] was “inactive” throughout.
For `COC(=O)Nc1ccc(Cl)c(Cl)c1`, the Potency result in assay [1] and in assay [2] was “inactive” throughout.
Consider `CN1CCN(c2c(F)cc3c(=O)c(C(=O)O)cn4c3c2SCC4)CC1`, for which the Potency entry in assay [1] and in assay [2] was “inactive” each time.
Take `NS(=O)(=O)c1cc2c(cc1Cl)NC(C1CC3C=CC1C3)NS2(=O)=O` (stereo not drawn): the Potency result in assay [1] and in assay [2] was “inactive” throughout.
In the case of `CCCCN(CCCC)CCCCCCN(CCCC)CCCC`, the Potency entry in assay [1] and in assay [2] was “inactive” in each case.
Consider `CCCCCCCCCCN`, for which the Potency entry in assay [1] and in assay [2] was “inactive” each time.
Turning to `ON=C1CCCCC1`, the Potency entry in assay [1] and in assay [2] was “inactive” in each case.
Consider `O=C(O)C[C@H](O)C[C@H](O)/C=C/c1c(C2CC2)nc2ccccc2c1-c1ccc(F)cc1`, for which the viability change, negative = cytotoxic in assay [1] was 5.03% [at 18.9 µM]. For the same compound, the activity change, negative = cytotoxicity in assay [2] was 17.9% [at 18.9 µM].
Regarding `C#CC(C)N(C)C(=O)Nc1ccc(Cl)cc1` (stereo not drawn), the Potency result in assay [1] and in assay [2] was “inactive” in each case.
As to `Cc1cc(NS(=O)(=O)c2ccc(N)cc2)nc(C)n1`, the Potency entry in assay [1] and in assay [2] was “inactive” each time.
